From PubChem BioAssay (NCATS)
“And” between values parts separate entries of the source, which are not always exact repeats. Equal entries are not always repeated. Inconclusive results are not listed. The source made the active and inactive calls. Calls follow the shape of the dose curve; as a rule, active = well fitted curve in the direction sought with a large enough effect; inconclusive = small, poorly fitted or top-dose-only effect, or another doubt; inactive = no such curve, though single readings can be large; an effect the other way counts as inactive or inconclusive.

Legend:
[1] = P-glycoprotein substrates identified in KB-8-5-11 adenocarcinoma cell line, qHTS therapeutic library screen (AID 1346987); also: nearly all actives have a fitted effect of over 65% in size
In short: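 Steps: plate 500 KB-8-5-11 cells/well in DMEM + 10% FCS (colchicine removed); pin compounds in dose-response; incubate 72 h, 37 degree C, 5% CO2; add CellTiter-Glo, 5 min; read luminescence.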

[2] = qHTS of pediatric cancer cell lines to identify multiple opportunities for drug repurposing: Primary screen for TC32 cells (AID 1347089); also: nearly all actives have a fitted effect of over 60% in size
In short: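 In the primary qHTS, MIPE compounds were tested at 11 concentrations (0.78 nM to 46 µM) and NPC compounds at 8 (0.59 nM to 46 µM) on TC32 cells for 48 h. CellTiter-Glo luminescence gave viability.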

[3] = qHTS of pediatric cancer cell lines to identify multiple opportunities for drug repurposing: Primary screen for DAOY cells (AID 1347090); also: nearly all actives have a fitted effect of over 55% in size
In short: (§1)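 Cell viability, CellTiter-Glo luminescence; 500-1,000 cells/well, 8- or 11-point titration, 48 h compound exposure at 37 degrees C, 5% CO2. Controls: DMSO neutral, bortezomib 2.3 µM final as positive.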

[4] = qHTS of pediatric cancer cell lines to identify multiple opportunities for drug repurposing: Primary screen for SJ-GBM2 cells (AID 1347091)
In short: as §1

[5] = qHTS of pediatric cancer cell lines to identify multiple opportunities for drug repurposing: Primary screen for A673 cells (AID 1347092); also: nearly all actives have a fitted effect of over 45% in size
In short: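 48 h compound exposure, A673, 500-1,000 cells/well, 37 degrees C/5% CO2. MIPE: 11-point, 0.78 nM-46 µM; NPC: 8-point, 0.59 nM-46 µM (final). Readout CellTiter-Glo luminescence after 15 min RT.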

[6] = qHTS of pediatric cancer cell lines to identify multiple opportunities for drug repurposing: Primary screen for SK-N-MC cells (AID 1347093)
In short: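 Metabolically active cells were quantified by ATP-dependent luminescence (CellTiter-Glo, 15 min at room temperature) following 48 h treatment. Cells had been plated at 500-1,000 per well and settled for 5 h beforehand.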

[7] = qHTS of pediatric cancer cell lines to identify multiple opportunities for drug repurposing: Primary screen for BT-37 cells (AID 1347094)
In short: (§2)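 Phenotypic viability qHTS, 48 h compound exposure, CellTiter-Glo luminescence read-out; multi-concentration dosing so that potency and efficacy derive directly from the primary screen's curves.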

[8] = qHTS of pediatric cancer cell lines to identify multiple opportunities for drug repurposing: Primary screen for NB-EBc1 cells (AID 1347095)
In short: as §2

[9] = qHTS of pediatric cancer cell lines to identify multiple opportunities for drug repurposing: Primary screen for U-2 OS cells (AID 1347096); also: nearly all actives have a fitted effect of over 50% in size
In short: (§3)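 Cells (500-1,000/well) rested 5 h, then received compounds for 48 h; metabolically active cells were measured by CellTiter-Glo luminescence. Final concentrations spanned up to 46 µM (MIPE, 11-point) or 0.59 nM-46 µM (NPC, 8-point) in primary screens, 11-point in follow-ups.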

[10] = qHTS of pediatric cancer cell lines to identify multiple opportunities for drug repurposing: Primary screen for Saos-2 cells (AID 1347097); also: nearly all actives have a fitted effect of over 40% in size
In short: as §2

[11] = qHTS of pediatric cancer cell lines to identify multiple opportunities for drug repurposing: Primary screen for SK-N-SH cells (AID 1347098); also: nearly all actives have a fitted effect of over 65% in size
In short: as §3

[12] = qHTS of pediatric cancer cell lines to identify multiple opportunities for drug repurposing: Primary screen for NB1643 cells (AID 1347099); also: nearly all actives have a fitted effect of over 50% in size
In short: as §2

[13] = qHTS of pediatric cancer cell lines to identify multiple opportunities for drug repurposing: Primary screen for LAN-5 cells (AID 1347100)
In short: as §3

[14] = qHTS of pediatric cancer cell lines to identify multiple opportunities for drug repurposing: Primary screen for BT-12 cells (AID 1347101); also: nearly all actives have a fitted effect of over 25% in size
In short: as §3

[15] = qHTS of pediatric cancer cell lines to identify multiple opportunities for drug repurposing: Primary screen for Rh18 cells (AID 1347102); also: nearly all actives have a fitted effect of over 65% in size
In short: as §3

[16] = NS1 protein of Zika virus - qHTS assay to identify small molecule inhibitors in human HEK 293 cells (AID 1347053); also: nearly all actives have a fitted effect of over 55% in size
In short: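 HEK 293 cells pretreated with compound for 1 h, then infected with ZIKV MR766 (MOI 0.5) for 24 h at 37 C. NS1 detected by TR-FRET with two anti-NS1 antibodies; normalized to uninfected (0%) and infected (100%) wells.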

Measured: Potency
Potency is read from the fitted curve at half-maximal effect.

O=C(C=CC=Cc1ccc2c(c1)OCO2)N1CCCCC1
inactive: [1] | [2] | [3] | [4] | [5] | [6] | [7] | [8] | [9] | [10] | [11] | [12] | [13] | [14] | [15]

COc1cc(N2CCC(C(N)=O)CC2)ccc1Nc1nc(N)c(Cl)c(Nc2ccccc2S(=O)(=O)C(C)C)n1
inactive: [1] | [4] | [7] | [9] | [14]
active: [2] 2620 nM | [3] 187 nM | [5] 1180 nM | [6] 132 nM | [8] 743 nM | [12] 526 nM | [13] 235 nM

N#Cc1c(NC(=O)c2cccc3ccccc23)sc2c1CCCC2
active: [1] 418 nM and 291 nM | [16] 10500 nM | [3] 296 nM | [4] 332 nM | [5] 235 nM | [6] 235 nM | [8] 332 nM | [10] 132 nM | [12] 4690 nM | [13] 148 nM | [14] 1090 nM

CC(C(C)N1CC(=O)NC(=O)C1)N1CC(=O)NC(=O)C1 (centres undefined)
active: [4] 743 nM | [6] 743 nM | [8] 264 nM | [13] 743 nM
inactive: [1] | [16] | [3] | [9] | [11] | [14] | [15]

NC(=O)Nc1sc(-c2ccc(F)cc2)cc1C(N)=O
active: [1] 8.33 µM | [3] 469 nM | [5] 590 nM | [6] 59 nM | [7] 685 nM | [8] 469 nM | [9] 4690 nM | [10] 2350 nM | [11] 5410 nM | [12] 4690 nM | [13] 1180 nM | [15] 5260 nM
inactive: [16]

CC(=O)O[C@]1(C(C)=O)CC[C@H]2[C@@H]3C=C(C)C4=CC(=O)CC[C@]4(C)[C@@H]3CC[C@@]21C
inactive: [1] | [16]
active: [3] 7430 nM | [5] 2350 nM | [6] 2090 nM | [8] 2350 nM | [11] 3040 nM | [12] 2640 nM | [13] 5900 nM | [14] 15300 nM | [15] 13200 nM

CC(C)(O)Cn1c(NC(=O)c2ccc(-c3cn[nH]c3)s2)nc2cc(CN3CCOCC3)ccc21
active: [1] 3.72 µM | [2] 8290 nM | [3] 2350 nM | [4] 743 nM | [5] 1180 nM | [6] 2350 nM | [7] 1090 nM | [8] 743 nM | [9] 1870 nM | [10] 743 nM | [11] 1710 nM | [12] 743 nM | [13] 332 nM | [14] 3430 nM | [15] 1870 nM

C=Cc1c(C)c2cc3nc(cc4[nH]c(cc5nc(cc1[nH]2)C(C)=C5CCC(=O)O)c(CCC(=O)OC)c4C)[C@@]1(C)C3=CC=C(C(=O)OC)[C@H]1C(=O)OC
active: [3] 187 nM | [4] 590 nM | [5] 37.2 nM | [6] 59 nM | [7] 76.9 nM | [9] 372 nM | [10] 4690 nM | [11] 121 nM | [13] 52.6 nM | [14] 344 nM
inactive: [1] | [16]

CC[C@]12C=CCN3CC[C@@]4(c5cc([C@@]6(C(=O)OC)C[C@H]7C[C@@H](C(C)(F)F)CN(Cc8c6[nH]c6ccccc86)C7)c(OC)cc5N(C)[C@H]4[C@@](O)(C(=O)OC)[C@H]1OC(C)=O)[C@@H]32
active: [1] 0.743 µM | [16] 7430 nM | [3] 29.6 nM | [4] 1 nM | [5] 4.7 nM | [6] 3 nM | [8] 11.8 nM | [12] 132 nM | [13] 5.3 nM | [14] 34.3 nM

CC(=O)SCC(Cc1ccccc1)C(=O)NCC(=O)OCc1ccccc1 (centres undefined)
active: [3] 2350 nM | [4] 5900 nM | [5] 590 nM | [6] 187 nM | [7] 344 nM | [8] 1660 nM | [9] 3720 nM | [11] 271 nM | [13] 296 nM | [14] 3430 nM
inactive: [1] | [16]

CC(C)(N)c1ccc(-c2nc3ccccc3nc2-c2ccccc2)cc1
active: [1] 418 nM and 23.1 µM | [16] 18700 nM | [5] 5900 nM | [6] 4690 nM | [7] 15300 nM | [8] 18700 nM | [10] 1050 nM | [11] 21500 nM | [12] 23500 nM | [13] 13200 nM | [14] 24300 nM | [15] 20900 nM
inactive: [9]

CCCCOc1ccc(C(=O)Nc2ccc(F)cc2F)cc1
inactive: [1] | [16] | [3] | [7] | [8] | [9] | [10] | [13] | [14] | [15]

C[C@H]1O[C@H](O[C@H]2[C@H](O)[C@@H](O)[C@@H](O[C@H]3[C@H](O)[C@@H](O)C(O)O[C@H]3CO)O[C@H]2CO)[C@H](O)[C@@H](O)[C@H]1N[C@H]1C=C(CO)[C@@H](O)[C@H](O)[C@@H]1O (some centres undefined)
inactive: [1] | [2] | [3] | [8] | [9] | [11] | [15]
active: [4] 4690 nM | [5] 187 nM | [6] 33200 nM | [7] 1720 nM | [10] 2350 nM | [13] 2350 nM | [14] 2170 nM
